About 7,900 targets were measured; listed, in parts, are those with a hit and a random draw of the rest. About 0.6% of all pairs of compound and target were hits. Unmarked numbers belong to inactive results.
Experiments:
Test in all cases: log2 fold change, soluble protein after heating vs DMSO (PISA); higher = thermal stabilisation; K562 cells, 10 uM, 30 min; active = over 0.2 and 3.5 SD of the protein, either way, in both replicates (recomputed)
[1] = compound: Cc1ccc(NC(=O)c2ccc(CN3CC[C@H](N(C)C)C3)c(C(F)(F)F)c2)cc1Nc1nccc(-c2cncnc2)n1 [bafetinib]
Method in brief: (§1)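 Values are thermal stability changes relative to control samples and are taken from duplicates. They are stated as log2 fold changes. Before quantification by TMTpro 16plex LC-MS/MS with equalised channel sums, K562 cells at 2×10^6 cells/mL were treated with 10 μM compound for 30 min, heated in aliquots for 3 min across 48°C-58°C, pooled, extracted in PBS with 0.5% NP-40 at 4°C, and centrifuged at 21,000xg for 90 min to give the soluble supernatant.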

[2] = compound: Cc1cccc(CC(=O)N2CCc3c2ccc(-c2cn(C)c4ncnc(N)c24)c3F)n1
Method in brief: as §1

[3] = compound: Cc1cn(-c2cc(NC(=O)c3ccc(C)c(Nc4nccc(-c5cccnc5)n4)c3)cc(C(F)(F)F)c2)cn1 [nilotinib]
Method in brief: as §1

[4] = compound: Cc1nc(Nc2n[nH]c3c2CN(C(=O)N[C@H](CN(C)C)c2ccccc2)C3(C)C)c2sccc2n1
Method in brief: as §1

[5] = compound: Cc1nc(Nc2ncc(C(=O)Nc3c(C)cccc3Cl)s2)cc(N2CCN(CCO)CC2)n1 [dasatinib]
Method in brief: as §1

[6] = compound: Cc1ncc(-c2ccnc(Nc3ccc(S(C)(=O)=O)cc3)n2)n1C(C)C
Method in brief: as §1

[7] = compound: Cn1cc(-c2ccc3c(c2)CCN3C(=O)Cc2cccc(C(F)(F)F)c2)c2c(N)ncnc21
Method in brief: as §1

[8] = compound: Cn1cc(-c2ccc3nnc(C(F)(F)c4ccc5ncccc5c4)n3n2)cn1
Method in brief: as §1

[9] = compound: Cn1cncc1[C@@](N)(c1ccc(Cl)cc1)c1ccc2c(c1)c(-c1cccc(Cl)c1)cc(=O)n2C [tipifarnib]
Method in brief: as §1

[10] = compound: FC(F)(F)c1ccc(/C=C/c2nc(COc3ccc(CCCCn4ccnn4)cc3)co2)cc1 [mubritinib]
Method in brief: as §1

UniProt Q16513, sequence (Q16513 whole entry, looked up): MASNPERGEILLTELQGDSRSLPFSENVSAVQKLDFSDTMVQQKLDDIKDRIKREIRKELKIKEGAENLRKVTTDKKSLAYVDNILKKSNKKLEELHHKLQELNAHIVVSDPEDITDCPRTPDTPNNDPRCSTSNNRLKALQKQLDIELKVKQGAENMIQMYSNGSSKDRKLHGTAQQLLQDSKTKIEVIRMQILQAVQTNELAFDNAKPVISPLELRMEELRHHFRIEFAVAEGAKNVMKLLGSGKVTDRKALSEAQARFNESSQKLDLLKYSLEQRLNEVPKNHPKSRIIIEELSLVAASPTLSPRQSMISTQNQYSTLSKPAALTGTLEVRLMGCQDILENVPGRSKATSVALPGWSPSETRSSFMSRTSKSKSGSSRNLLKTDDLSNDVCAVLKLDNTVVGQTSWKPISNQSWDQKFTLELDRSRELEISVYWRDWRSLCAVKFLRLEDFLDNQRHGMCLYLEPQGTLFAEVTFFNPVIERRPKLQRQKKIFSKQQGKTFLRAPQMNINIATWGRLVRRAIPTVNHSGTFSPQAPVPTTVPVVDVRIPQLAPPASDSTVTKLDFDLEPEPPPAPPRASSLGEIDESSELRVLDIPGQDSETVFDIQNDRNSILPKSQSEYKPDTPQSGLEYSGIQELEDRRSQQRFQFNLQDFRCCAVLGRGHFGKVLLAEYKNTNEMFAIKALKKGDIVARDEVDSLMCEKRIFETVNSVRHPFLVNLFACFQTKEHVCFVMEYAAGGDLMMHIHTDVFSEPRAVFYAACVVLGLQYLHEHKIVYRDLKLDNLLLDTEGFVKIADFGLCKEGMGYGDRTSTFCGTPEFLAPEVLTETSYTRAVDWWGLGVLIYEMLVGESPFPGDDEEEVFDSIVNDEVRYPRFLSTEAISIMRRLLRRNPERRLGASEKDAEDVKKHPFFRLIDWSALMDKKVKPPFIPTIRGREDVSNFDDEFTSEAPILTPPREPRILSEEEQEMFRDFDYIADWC
UniProt O96011, sequence (O96011 whole entry, looked up, change not shown): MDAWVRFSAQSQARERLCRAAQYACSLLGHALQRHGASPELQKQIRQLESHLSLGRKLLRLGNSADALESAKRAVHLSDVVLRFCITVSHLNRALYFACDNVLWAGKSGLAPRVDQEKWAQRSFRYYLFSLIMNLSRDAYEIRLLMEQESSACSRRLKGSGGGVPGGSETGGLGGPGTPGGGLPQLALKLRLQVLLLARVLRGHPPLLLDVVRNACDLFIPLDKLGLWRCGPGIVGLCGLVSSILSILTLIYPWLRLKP
UniProt Q14181, sequence (Q14181 whole entry, looked up): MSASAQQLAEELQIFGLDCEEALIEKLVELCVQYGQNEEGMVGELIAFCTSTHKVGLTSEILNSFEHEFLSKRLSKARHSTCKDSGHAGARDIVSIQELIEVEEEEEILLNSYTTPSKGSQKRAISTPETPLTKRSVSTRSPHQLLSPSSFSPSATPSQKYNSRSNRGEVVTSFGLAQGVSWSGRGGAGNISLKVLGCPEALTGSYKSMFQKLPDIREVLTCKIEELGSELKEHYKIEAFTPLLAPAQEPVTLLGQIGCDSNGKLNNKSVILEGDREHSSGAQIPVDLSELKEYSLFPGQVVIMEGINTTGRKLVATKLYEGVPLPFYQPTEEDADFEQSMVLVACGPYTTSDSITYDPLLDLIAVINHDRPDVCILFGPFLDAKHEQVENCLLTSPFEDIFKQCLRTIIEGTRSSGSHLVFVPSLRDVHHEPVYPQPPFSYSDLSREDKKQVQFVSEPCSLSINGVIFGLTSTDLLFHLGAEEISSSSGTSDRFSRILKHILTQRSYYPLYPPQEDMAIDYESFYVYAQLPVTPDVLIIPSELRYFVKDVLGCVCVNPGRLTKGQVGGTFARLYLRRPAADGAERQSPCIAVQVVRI
UniProt P43686, sequence (P43686 whole entry, looked up): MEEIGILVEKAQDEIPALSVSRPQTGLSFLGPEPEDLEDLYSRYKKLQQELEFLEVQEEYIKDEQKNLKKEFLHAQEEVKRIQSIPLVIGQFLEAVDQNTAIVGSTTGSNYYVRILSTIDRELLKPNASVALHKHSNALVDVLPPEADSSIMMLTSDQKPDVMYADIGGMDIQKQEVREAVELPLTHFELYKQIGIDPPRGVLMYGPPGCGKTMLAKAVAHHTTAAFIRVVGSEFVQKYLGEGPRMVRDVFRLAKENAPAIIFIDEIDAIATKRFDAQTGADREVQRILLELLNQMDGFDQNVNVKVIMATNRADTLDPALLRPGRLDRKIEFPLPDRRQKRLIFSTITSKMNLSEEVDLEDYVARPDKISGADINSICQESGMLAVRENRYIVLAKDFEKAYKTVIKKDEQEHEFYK
UniProt Q5H8A4, sequence (Q5H8A4 whole entry, looked up): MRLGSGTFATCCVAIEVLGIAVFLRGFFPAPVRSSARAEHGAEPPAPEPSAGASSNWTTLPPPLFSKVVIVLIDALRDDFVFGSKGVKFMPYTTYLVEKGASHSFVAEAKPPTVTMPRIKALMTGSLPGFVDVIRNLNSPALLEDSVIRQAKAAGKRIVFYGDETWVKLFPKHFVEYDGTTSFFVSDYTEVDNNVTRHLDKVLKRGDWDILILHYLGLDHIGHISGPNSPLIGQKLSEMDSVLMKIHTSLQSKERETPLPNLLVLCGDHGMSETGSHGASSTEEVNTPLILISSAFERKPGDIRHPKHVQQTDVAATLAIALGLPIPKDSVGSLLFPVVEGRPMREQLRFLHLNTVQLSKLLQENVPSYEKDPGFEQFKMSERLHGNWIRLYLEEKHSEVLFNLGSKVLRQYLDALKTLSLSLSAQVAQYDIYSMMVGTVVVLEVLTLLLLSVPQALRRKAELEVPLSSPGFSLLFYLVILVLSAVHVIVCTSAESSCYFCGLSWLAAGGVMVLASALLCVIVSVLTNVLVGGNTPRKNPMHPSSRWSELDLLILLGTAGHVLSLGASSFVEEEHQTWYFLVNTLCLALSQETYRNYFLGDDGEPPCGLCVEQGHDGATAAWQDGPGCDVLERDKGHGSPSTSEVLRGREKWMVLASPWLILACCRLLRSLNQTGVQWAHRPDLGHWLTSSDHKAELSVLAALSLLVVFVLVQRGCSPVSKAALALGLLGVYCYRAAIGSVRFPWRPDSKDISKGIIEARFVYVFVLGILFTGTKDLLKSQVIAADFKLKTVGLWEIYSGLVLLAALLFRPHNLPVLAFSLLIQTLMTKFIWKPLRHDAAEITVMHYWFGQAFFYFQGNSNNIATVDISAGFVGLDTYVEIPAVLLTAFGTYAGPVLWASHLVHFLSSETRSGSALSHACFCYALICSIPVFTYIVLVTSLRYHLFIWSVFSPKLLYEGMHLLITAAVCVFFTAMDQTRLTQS
UniProt Q9BTU6, sequence (Q9BTU6 whole entry, looked up): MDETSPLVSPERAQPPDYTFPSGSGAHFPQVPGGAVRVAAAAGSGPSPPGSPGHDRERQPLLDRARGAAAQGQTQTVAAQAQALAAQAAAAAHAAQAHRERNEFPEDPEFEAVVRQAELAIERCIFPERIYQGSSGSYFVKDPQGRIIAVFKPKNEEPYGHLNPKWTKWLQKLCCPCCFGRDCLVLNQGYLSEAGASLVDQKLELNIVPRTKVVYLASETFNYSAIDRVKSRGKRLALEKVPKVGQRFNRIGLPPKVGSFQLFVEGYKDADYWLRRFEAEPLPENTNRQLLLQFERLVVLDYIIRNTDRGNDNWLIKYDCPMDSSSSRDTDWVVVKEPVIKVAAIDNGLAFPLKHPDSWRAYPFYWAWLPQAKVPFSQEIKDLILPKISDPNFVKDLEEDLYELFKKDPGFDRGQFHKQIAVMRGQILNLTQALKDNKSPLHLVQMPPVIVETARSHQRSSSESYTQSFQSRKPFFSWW
UniProt P0CG38, sequence (P0CG38 whole entry, looked up): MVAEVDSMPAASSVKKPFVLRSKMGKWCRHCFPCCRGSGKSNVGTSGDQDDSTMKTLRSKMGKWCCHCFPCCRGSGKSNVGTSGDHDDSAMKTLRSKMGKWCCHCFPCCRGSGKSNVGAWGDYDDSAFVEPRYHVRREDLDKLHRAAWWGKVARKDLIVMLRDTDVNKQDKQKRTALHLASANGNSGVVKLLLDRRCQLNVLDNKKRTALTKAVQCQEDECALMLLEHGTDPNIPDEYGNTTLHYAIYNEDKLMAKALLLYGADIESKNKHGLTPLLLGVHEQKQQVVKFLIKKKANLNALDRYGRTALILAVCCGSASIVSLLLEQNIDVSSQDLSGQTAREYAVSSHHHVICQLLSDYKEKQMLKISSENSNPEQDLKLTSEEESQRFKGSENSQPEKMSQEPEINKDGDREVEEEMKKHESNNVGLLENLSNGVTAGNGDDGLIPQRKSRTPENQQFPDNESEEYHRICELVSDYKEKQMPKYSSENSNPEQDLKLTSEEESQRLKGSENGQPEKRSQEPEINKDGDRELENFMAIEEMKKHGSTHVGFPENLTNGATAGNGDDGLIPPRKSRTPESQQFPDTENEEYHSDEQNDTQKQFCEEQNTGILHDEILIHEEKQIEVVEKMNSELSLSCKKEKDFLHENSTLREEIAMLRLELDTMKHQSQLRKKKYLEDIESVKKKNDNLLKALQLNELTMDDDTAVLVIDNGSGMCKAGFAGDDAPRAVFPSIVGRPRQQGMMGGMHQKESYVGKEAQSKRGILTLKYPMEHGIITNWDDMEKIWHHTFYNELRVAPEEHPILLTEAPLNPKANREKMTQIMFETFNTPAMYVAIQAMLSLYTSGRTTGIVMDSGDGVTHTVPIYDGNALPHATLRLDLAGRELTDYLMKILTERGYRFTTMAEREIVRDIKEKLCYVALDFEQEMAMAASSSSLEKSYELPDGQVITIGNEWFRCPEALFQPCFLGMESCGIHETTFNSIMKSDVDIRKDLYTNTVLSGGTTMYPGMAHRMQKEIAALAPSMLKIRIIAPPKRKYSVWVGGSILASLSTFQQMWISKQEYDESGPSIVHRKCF
UniProt O95997, sequence (O95997 whole entry, looked up): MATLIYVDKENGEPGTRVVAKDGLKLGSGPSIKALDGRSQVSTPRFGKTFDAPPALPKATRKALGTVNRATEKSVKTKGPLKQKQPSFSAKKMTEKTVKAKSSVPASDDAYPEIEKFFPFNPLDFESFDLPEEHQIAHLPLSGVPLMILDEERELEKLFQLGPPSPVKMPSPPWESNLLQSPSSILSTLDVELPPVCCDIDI

Target	log2 fold change [1]	log2 fold change [2]	log2 fold change [3]	log2 fold change [4]	log2 fold change [5]	log2 fold change [6]	log2 fold change [7]	log2 fold change [8]	log2 fold change [9]	log2 fold change [10]
PCBP1 (UniProt Q15365)	-0.007	0.033	-0.057	-0.086	-0.111	-0.026	0.064	-0.004	-0.119	-0.011
PSPC1 (UniProt Q8WXF1)	0.015	0.088	-0.004	-0.179	-0.02	-0.112	-0.003	0	-0.004	-0.033
PLSCR1 (UniProt O15162)	0.011	0.002	-0.004	-0.022	0.052	-0.032	0.024	0.048	0.036	0.148
POTEI (UniProt P0CG38)	-0.052	-0.02	0.046	-0.049	0.087	0.043	-0.005	-0.003	-0.019	0.004
PSMD2 (UniProt Q13200)	0.079	0	-0.031	0.061	0.031	-0.005	-0.12	-0.006	0.07	-0.038
PSMC4 (UniProt P43686)	0.087	0	-0.013	0.05	0.052	-0.019	-0.128	-0.037	0.117	-0.012
PSMD3 (UniProt O43242)	0.129	0.032	0.008	0.089	0.004	-0.012	-0.064	-0.018	0.025	-0.019
PMM1 (UniProt Q92871)	-0.2	0.022	-0.606 (active)	-0.152	-0.027	0.003	0.05	0.025	0.134	0.066
PLA2G15 (UniProt Q8NCC3)	-0.175	0.05	-0.001	-0.025	-0.036	-0.028	0.002	0.09	0.084	-0.05
PLIN2 (UniProt Q99541)	-0.326	0.037	0.184	0.03	-0.219	0.04	-0.016	0.047	-0.105	0.027
PLBD2 (UniProt Q8NHP8)	-0.173	-0.056	-0.011	0.024	-0.013	-0.052	0.017	0.044	0.093	0.056
PTTG1 (UniProt O95997)	0.062	0.021	-0.025	-0.011	0.031	-0.116	0.024	-0.066	-0.013	0.033
POMP (UniProt Q9Y244)	-0.097	-0.101	0.142	-0.093	0.006	-0.092	0.079	0.156	0.116	0.01
PPP1R12A (UniProt O14974)	-0.041	-0.02	-0.027	-0.302	-0.108	-0.118	-0.002	0.02	-0.023	0.07
RAB11FIP1 (UniProt Q6WKZ4)	-0.042	0.12	0.049	-0.198	-0.037	-0.172	0.008	0	0.003	0.003
QRSL1 (UniProt Q9H0R6)	-0.036	0.048	-0.041	-0.028	-0.171	0.045	0.037	0.024	0.002	-0.102
PEF1 (UniProt Q9UBV8)	-0.106	0.089	-0.005	0.012	-0.047	-0.013	0.132	0.113	-0.126	0.099
PARP1 (UniProt P09874)	0.05	-0.009	-0.028	-0.112	-0.245	0.178	0.026	0.131	-0.117	0.044
PSMB4 (UniProt P28070)	0.051	-0.052	0	0.063	0.076	-0.015	-0.03	0.014	0.047	0.009
PEX7 (UniProt O00628)	0.101	-0.025	-0.047	0.048	-0.025	-0.007	0.05	0.04	0.034	0.085

Target	log2 fold change [1]	log2 fold change [2]	log2 fold change [3]	log2 fold change [4]	log2 fold change [5]	log2 fold change [6]	log2 fold change [7]	log2 fold change [8]	log2 fold change [9]	log2 fold change [10]
PPP2R5C isoform 5 (UniProt Q13362)	-0.024	0.005	-0.168	-0.026	-0.227	0.026	0.031	-0.06	-0.099	0.042
PPOX (UniProt P50336)	-0.031	-0.013	0.494	0.027	0.208	-0.015	0.192	0.086	0.08	0
PIP4P2 (UniProt Q8N4L2)	-0.083	-0.111	0.013	-0.003	0.055	-0.026	-0.03	0.014	0.024	0.005
PIGG (UniProt Q5H8A4)	-0.034	0.047	0.083	0.007	-0.013	-0.022	0.004	-0.044	0.012	0.038
PXK (UniProt Q7Z7A4)	-0.01	0.086	-0.026	0.025	0.226	0.012	0.029	-0.106	-0.001	0.098
PPP4R3B (UniProt Q5MIZ7)	-0.054	0.116	-0.032	-0.006	-0.03	-0.013	0.037	0.054	-0.041	0.006
PSMD6 (UniProt Q15008)	0.115	0.008	0.022	0.054	0.059	-0.014	-0.083	-0.035	0.03	-0.012
PML (UniProt P29590)	-0.078	0.029	-0.035	-0.046	-0.036	-0.037	-0.047	-0.003	0.014	-0.023
PCBP2 isoform 3 (UniProt Q15366)	0.037	0.083	-0.095	-0.156	-0.132	-0.058	0.007	0.018	-0.08	0.004
PSMD12 (UniProt O00232)	0.119	0.033	0.026	0.044	0	-0.001	-0.088	-0.022	0.019	-0.034
PLBD1 (UniProt Q6P4A8)	-0.143	0	0.021	-0.029	-0.063	-0.035	0.041	0.081	0.038	0.052
PSMD8 (UniProt P48556)	0.089	-0.013	0.039	0.054	0.029	-0.031	-0.07	0.009	0.117	-0.032
PHKA1 (UniProt P46020)	0.023	-0.004	-0.233	-0.021	-0.303	0.023	0.027	-0.092	0.083	-0.04
PECAM1 (UniProt P16284)	-0.075	-0.011	0.087	0.097	0.031	0	-0.019	-0.013	0.015	0.022
PMPCA (UniProt Q10713)	0.063	0.016	0.024	0.057	0.54 (active)	-0.096	0.067	0.04	0.285 (active)	0.087
PGGHG (UniProt Q32M88)	-0.036	-0.001	0.012	0.023	0.009	-0.078	-0.152	0.058	-0.077	0.047
PDS5A (UniProt Q29RF7)	-0.055	0.008	-0.397	-0.164	-0.3	0.001	0.08	0.123	-0.231	0.157
PHF5A (UniProt Q7RTV0)	-0.097	-0.047	-0.018	0.012	0.102	0.086	-0.031	0.03	0.031	-0.025
PNPLA2 (UniProt Q96AD5)	0.084	-0.334	0.049	-0.112	-0.113	-0.118	0.056	0.049	-0.026	0.113
PTGFRN (UniProt Q9P2B2)	-0.061	-0.04	0.087	0.024	0.046	0.048	0.038	0.009	0.032	0.065

Target	log2 fold change [1]	log2 fold change [2]	log2 fold change [3]	log2 fold change [4]	log2 fold change [5]	log2 fold change [6]	log2 fold change [7]	log2 fold change [8]	log2 fold change [9]	log2 fold change [10]
PAK4 (UniProt O96013)	-0.072	0.011	-0.016	0.352 (active)	-0.068	0.01	0.04	0.007	0.015	-0.092
POLR3B (UniProt Q9NW08)	0.104	0.045	-0.111	-0.285	-0.238	-0.028	-0.059	0.089	-0.108	-0.086
PTDSS1 (UniProt P48651)	-0.125	0.092	-0.166	0.084	-0.002	0.017	-0.089	0.042	0.018	-0.074
PPT1 (UniProt P50897)	-0.742 (active)	0.011	0.021	0.02	0	-0.001	0.006	0.019	0.025	0.027
PSMB6 (UniProt P28072)	0.06	-0.053	0.028	0.049	0.098	-0.011	-0.068	-0.027	0.125	-0.014
PIP4K2C (UniProt Q8TBX8)	0.663	-0.112	0.354	0.053	-0.042	1.25 (active)	0.144	0.568	-0.07	-0.084
PEX16 isoform 2 (UniProt Q9Y5Y5)	-0.202	0.016	-0.067	0.006	0.004	-0.006	0.079	0.079	-0.067	0.174
PI4K2A (UniProt Q9BTU6)	-0.127	-0.042	0.004	0.037	-0.011	0.076	0.002	0.056	0.031	-0.006
PGK2 (UniProt P07205)	0.009	-0.036	0.066	0.096	0.11	-0.013	-0.137	-0.029	-0.006	-0.092
PIK3CB (UniProt P42338)	-0.075	0.028	-0.084	-0.056	-0.209	0.034	-0.002	0.049	-0.105	0.037
PTGES3 (UniProt Q15185)	-0.05	0.028	-0.044	-0.089	-0.142	-0.042	0.034	0.039	-0.119	-0.091
POLA2 (UniProt Q14181)	-0.038	0.058	-0.036	-0.072	-0.101	-0.02	0.022	0.001	-0.04	0.041
PGGT1B (UniProt P53609)	-0.069	-0.024	-0.007	-0.059	0.075	0.009	-0.027	0.004	0.134	0.062
PKN2 (UniProt Q16513)	0.068	0.062	0.125	-0.219	-0.138	0.051	0.016	0.01	-0.059	0.048
PIP4P1 isoform 2 (UniProt Q86T03)	-0.044	0.102	0.031	-0.004	0.051	-0.016	-0.158	0.01	0.112	-0.037
PRKAG1 isoform 3 (UniProt P54619)	-0.098	0.001	-0.079	-0.189	-0.056	-0.01	0.001	0.022	0.007	-0.052
POLR2A (UniProt P24928)	-0.019	-0.014	-0.039	0.24	-0.066	0.511 (active)	0	-0.037	0.004	0.038
PEX11B (UniProt O96011)	-0.022	0.081	0.04	0.041	-0.071	-0.043	0.049	0.01	-0.063	0.058
PRKAR2A (UniProt P13861)	0.029	0.007	0.139	-0.606 (active)	-0.055	-0.026	0.07	0.102	0.004	0.042

— the supplement of paper PMC10849652
